PI5P4K alpha inh – PI5P4K alpha (human) kinase inhibition; PI5P4Kalpha enzyme, ADP-Glo luminescence, 60 min; active compounds read low; max response, %; 1.2% of 330,000 active; active means max response of -50% or lower; inconclusive means between -30% and -50%; inactive means -30% or higher; further: value at the top dose of about 77 µM; on the % scale 0 is the no-effect control and ±100 the full control effect
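ADP-Glo luminescence end-point read after a 60 min room-temperature kinase reaction of PI5P4Kalpha plus substrate, initiated with ATP at 5 microM final. Buffer: 0.038 M HEPES pH 7.4, EGTA, 0.1% CHAPS, 5% DMSO.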
L3MBTL1 inh – blocks human L3MBTL1. Q9Y468. 0.66% of 230,000 active. Potency, µM (doses to about 57.1 µM), for the others: at the top dose activity, negative = inhibition, most hits filed as inhibitors. AlphaScreen L3MBTL1–H3K9me1 peptide binding. AID 485360; further: potency means the concentration at half of the fitted maximal effect; on the % scale 0 is the no-effect control and ±100 the full control effect; nearly all actives have a fitted effect of over 60% in size
Target sequence (Q9Y468 whole entry, looked up): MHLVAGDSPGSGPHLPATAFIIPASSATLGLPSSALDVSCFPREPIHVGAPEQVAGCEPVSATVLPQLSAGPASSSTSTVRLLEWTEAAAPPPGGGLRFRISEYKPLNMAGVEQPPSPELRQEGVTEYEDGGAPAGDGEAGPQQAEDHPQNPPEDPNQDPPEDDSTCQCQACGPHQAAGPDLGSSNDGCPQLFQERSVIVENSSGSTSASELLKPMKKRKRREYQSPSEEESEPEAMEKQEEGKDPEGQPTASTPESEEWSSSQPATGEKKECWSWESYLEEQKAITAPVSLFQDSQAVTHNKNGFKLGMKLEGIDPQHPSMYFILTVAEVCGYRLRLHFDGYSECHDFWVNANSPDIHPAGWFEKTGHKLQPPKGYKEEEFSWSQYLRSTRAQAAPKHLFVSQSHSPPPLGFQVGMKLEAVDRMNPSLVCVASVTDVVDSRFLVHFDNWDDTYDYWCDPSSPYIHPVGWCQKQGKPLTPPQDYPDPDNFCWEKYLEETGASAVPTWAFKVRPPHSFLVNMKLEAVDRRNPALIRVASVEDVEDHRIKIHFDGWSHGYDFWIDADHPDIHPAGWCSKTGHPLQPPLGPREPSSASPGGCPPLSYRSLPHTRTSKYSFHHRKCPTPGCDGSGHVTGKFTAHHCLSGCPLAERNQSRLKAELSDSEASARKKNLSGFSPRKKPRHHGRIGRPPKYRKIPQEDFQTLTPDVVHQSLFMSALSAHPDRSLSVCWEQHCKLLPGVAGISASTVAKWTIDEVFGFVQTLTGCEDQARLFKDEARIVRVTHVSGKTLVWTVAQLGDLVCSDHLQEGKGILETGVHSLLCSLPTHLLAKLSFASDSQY
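AlphaScreen assay: L3MBTL1 (50 nM final) was preincubated 30 min at room temperature with biotinylated H3(1-15)K9me1 peptide (75 nM final), then 30 min with library compounds; streptavidin donor and nickel chelate acceptor beads (10 ug/mL final) added, 30 min dark.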
JMJD2A Tudor inh – JMJD2A Tudor domain (human) inhibition | 4.4% of 390,000 active | Potency, µM (doses to about 114 µM), for inactives: at the highest dose activity change, negative = inhibition, most hits filed as inhibitors | AID 504339 | O75164 | AlphaScreen JMJD2A-Tudor / H3K4me3 peptide binding; further: potency means the concentration at half of the fitted maximal effect; on the % scale 0 is the no-effect control and ±100 the full control effect; nearly all actives have a fitted effect of over 50% in size
BAZ2B block – BAZ2B (human) inhibition; Q9UIF8; AlphaScreen BAZ2B-H3K14Ac peptide displacement; Potency, µM (titrated, usually from 114 µM), inactives show top-dose activity change, negative = inhibition, most hits filed as inhibitors; 4.4% of 360,000 active; further: potency means the concentration at half of the fitted maximal effect; on the % scale 0 is the no-effect control and ±100 the full control effect; nearly all actives have a fitted effect of over 60% in size
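Inhibition is scored as reduced AlphaScreen emission. The BAZ2B/b-H3(5-23)K14Ac complex (50 nM each) in PBS pH 7.4, 0.01% Tween-20 meets compound (up to 110 uM) for 30 min at RT before bead addition.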
G9a inh – G9a (human) methyltransferase inhibition; Q96KQ7; G9a H3K9 monomethylation, AlphaScreen, 2 h; Potency, µM (series often up to 102 µM), for inactives: at the highest dose activity, negative = inhibition, most hits filed as inhibitors; 8.8% of 350,000 active; AID 504332; further: potency means the concentration at half of the fitted maximal effect; on the % scale 0 is the no-effect control and ±100 the full control effect; nearly all actives have a fitted effect of over 75% in size
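Readings reflect AlphaScreen signal from monomethyl-H3K9 antibody detection. HMT at 20 nM; substrate b-H3K9 500 nM; cofactor SAM 20 uM; 2 h RT reaction; compounds tested as titrations in qHTS with 15 min preincubation.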
HP1b chromo inh – HP1-beta chromodomain-methylated histone interaction inhibition. 0.56% of 390,000 active. AID 540317. Potency, µM (highest dose often 114 µM), inactives show at the top dose activity change, negative = inhibition, actives largely listed as inhibitors. P83916. AlphaScreen HP1-beta / biotin-H3K9me3 peptide binding; further: potency means the concentration at half of the fitted maximal effect; nearly all actives have a fitted effect of over 70% in size
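AlphaScreen: HP1-beta (50 nM) preformed 30 min with biotin-H3(1-18)K9me3 peptide (50 nM) in PBS pH 7.4, 0.01% Tween-20. Compound added for 30 min at RT, then streptavidin donor/nickel chelate acceptor beads (10 ug/mL) for 30 min.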
* hit, by the source's call; [ ] = another dose, or the depositor's remark. This is a sample that favours compounds with a hit; in the whole collection about 11% have one here. Unless noted, the call rests on the fitted dose curve; in most records, active means well fitted inhibition curve with a large enough effect; inconclusive means small, poorly fitted or top-dose-only effect; inactive means no such curve, though single readings can be large or run the other way.

For CCOc1ccccc1NC(=O)C(=O)Nc1ccc2nc3n(c(=O)c2c1)CCCCC3 the results were JMJD2A Tudor inh -25%, BAZ2B block -11%, G9a inh -3%[59 µM] and HP1b chromo inh 11%.
Screening CCCCC(=O)Nc1ccc(S(=O)(=O)N2CCCCC2c2cccnc2)cc1 (stereo not given) returned PI5P4K alpha inh 0, JMJD2A Tudor inh -10%, BAZ2B block -13%, G9a inh 38% and HP1b chromo inh 31%.
CCCCCC[N+](C)(C)CCSSCC[N+](C)(C)CCCCCC was read as PI5P4K alpha inh -3, L3MBTL1 inh -13%, JMJD2A Tudor inh -24%, BAZ2B block -4%, G9a inh inconclusive and HP1b chromo inh inconclusive.
`CCC(C)NC(=O)c1cnn(-c2cccc(F)c2)c1-n1cccc1` (stereo not given) gave JMJD2A Tudor inh -10%, BAZ2B block 3%, G9a inh 0%[59 µM] and HP1b chromo inh 15%.
`CCOC(=O)C(NCc1ccc(F)cc1)(NC(=O)c1ccccc1)C(F)(F)F` (stereo not given) gave PI5P4K alpha inh 6, L3MBTL1 inh -18%, JMJD2A Tudor inh -3%, BAZ2B block 75%, G9a inh -3%[59 µM] and HP1b chromo inh 39%.
`CCCN(C(=O)c1nn(-c2ccc(OC)cc2)c(=O)c2c1c1ccccc1n2C)c1ccc(CC)cc1` gave JMJD2A Tudor inh -5%, G9a inh -34%[59 µM] and HP1b chromo inh 10%.
COc1cccc(CNC(=O)c2ccc(S(=O)(=O)N3CCOCC3)cc2)c1 was read as PI5P4K alpha inh 0, L3MBTL1 inh 5%, JMJD2A Tudor inh -14%, BAZ2B block 8%, G9a inh -36% and HP1b chromo inh 20%.
Cc1ccc2c(c1)c1nnc(SCC(=O)Nc3ccc(N(C)C)cc3)nc1n2CC(=O)O was read as PI5P4K alpha inh -5, L3MBTL1 inh inconclusive, JMJD2A Tudor inh inconclusive, BAZ2B block inconclusive, G9a inh 25µM* and HP1b chromo inh -1%.
`Cc1cc(C)nc(SCNC(=O)c2ccccc2)n1` gave L3MBTL1 inh -4%, JMJD2A Tudor inh inconclusive, BAZ2B block -13%, G9a inh 10µM* and HP1b chromo inh 45%.
`O=c1cc(Br)c(O)c(Br)cc1Br` gave PI5P4K alpha inh inconclusive, JMJD2A Tudor inh 22µM* and HP1b chromo inh inconclusive.
For CCOC(=O)c1sc(N/N=C/c2ccccc2)nc1C the results were PI5P4K alpha inh -16, L3MBTL1 inh 7%, JMJD2A Tudor inh inconclusive, BAZ2B block -6%, G9a inh 2µM* and HP1b chromo inh -36%[57 µM].
O=C(Cc1ccc(Cl)cc1)Oc1cccc2cccnc12 was read as PI5P4K alpha inh 2, L3MBTL1 inh inconclusive, JMJD2A Tudor inh 25µM*, BAZ2B block 10µM*, G9a inh inconclusive and HP1b chromo inh 21%.
Screening COc1cccc(C(=O)NCCS(=O)(=O)N2CCOCC2)c1 returned PI5P4K alpha inh 4, L3MBTL1 inh 33%, JMJD2A Tudor inh -5%, BAZ2B block -5%, G9a inh 22µM* and HP1b chromo inh 13%.
Screening C#CCOCCOCCOCCNc1nc(N2CCN(C(=O)[C@H](CCCCN)n3cc([C@@H](N)C(C)CC)nn3)CC2)nc(N2CCN(C(=O)[C@H](CCCCN)n3cc([C@@H](N)CO)nn3)CC2)n1 (stereo not given in full) returned L3MBTL1 inh inconclusive, BAZ2B block 22µM* and G9a inh inconclusive.
Screening Cc1ccc(-n2c(=S)[nH]c3c(oc4ccccc43)c2=O)cc1C returned PI5P4K alpha inh -17, L3MBTL1 inh 3%, JMJD2A Tudor inh 0%, BAZ2B block 11%, G9a inh 79µM* and HP1b chromo inh 12%.
`Clc1cccc(OCCOCCN2CCNCC2)c1Cl` gave PI5P4K alpha inh 2, JMJD2A Tudor inh -15% and HP1b chromo inh 17%.
For CCCCOC(=O)n1c(=S)oc2cc(Cl)ccc21 the results were PI5P4K alpha inh -55*, L3MBTL1 inh 8%, JMJD2A Tudor inh -18%, BAZ2B block 1%, G9a inh -1%[0.501 µM] and HP1b chromo inh -10%.

From PubChem BioAssay
